Among the test systems are HCT-15 colon; HT29 colon; SNB-75 CNS; SNB-19 CNS; U251 CNS; PC-3 prostate; SK-MEL-5 melanoma; UACC-62 melanoma; LOX IMVI melanoma; SK-MEL-28 melanoma.
What all share (assay): NCI-60 one-dose screen, 48 h (100 = growth as untreated, 0 = no growth, -100 = all killed)
What all share (conditions): 10 µM

Compounds without any hit were thinned out: in the full panel of roughly 83,000, 20% have a hit.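 Single-dose data. Exposure time 48 hours. Values below 10 considered active.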 A number with no mark means an inactive call. Activity calls are given as the source filed them.

For `Cc1ccc(/C(CS(=O)(=O)c2ccc(C)cc2)=N\O)cc1`, the growth is 95.2% in the assay with HCT-15 colon; 99.7% in the assay on HT29 colon; 87.8% in the assay with SNB-75 CNS; 88% in the assay with SNB-19 CNS; 90.4% with U251 CNS; 94.3% in the assay with PC-3 prostate. Further, the growth in the assay on SK-MEL-5 melanoma is 98.9%; in the assay with UACC-62 melanoma it was 87.3%; in the assay with LOX IMVI melanoma, 102%; in the assay with SK-MEL-28 melanoma it was 103%.

`COc1ccc(Nc2nc(NCc3ccccc3)c3ccccc3n2)cc1`: the growth in the assay with HCT-15 colon was 72.4%; in the assay with HT29 colon it was 49%; in the assay with SNB-75 CNS, -33% (active); with SNB-19 CNS, 14.4%; in the assay on U251 CNS it was 32.9%; with PC-3 prostate, 57.3%. The growth was 63.9% in the assay with SK-MEL-5 melanoma, 65.3% with UACC-62 melanoma, 46.8% in the assay with LOX IMVI melanoma and 67.7% in the assay on SK-MEL-28 melanoma.

As for `FC(F)(F)c1ccc(-c2cnc(Cl)nc2NCc2cc(C(F)(F)F)cc(C(F)(F)F)c2)cc1`, the growth is 8.09% (active) in the assay on HCT-15 colon; 21.3% in the assay on HT29 colon; 27.2% with SNB-75 CNS; 14.8% in the assay on SNB-19 CNS; 10.7% with U251 CNS; 4.94% (active) in the assay with PC-3 prostate. The growth is 77.3% in the assay with SK-MEL-5 melanoma, 6.65% (active) in the assay on UACC-62 melanoma, -8.46% (active) in the assay with LOX IMVI melanoma and 46% with SK-MEL-28 melanoma.

For the compound `COc1ccc(-c2nsc3c2NC(=O)CC3c2ccc(Cl)cc2)cc1` (stereo not given), the growth was 86.3% in the assay on HCT-15 colon; 89.8% in the assay with HT29 colon; 91.2% with SNB-75 CNS; 95.9% in the assay on SNB-19 CNS; 93.3% in the assay with U251 CNS; 82% in the assay with PC-3 prostate. For the same compound, the growth with SK-MEL-5 melanoma was 81.8%; in the assay with UACC-62 melanoma, 73.4%; in the assay on LOX IMVI melanoma it was 90.4%; in the assay on SK-MEL-28 melanoma, 103%.

As for `COc1ccc(-c2ccc(-c3ccc(C(=N)N)c(F)c3)s2)cc1`, the growth is -78.9% (active) in the assay with HCT-15 colon; -90% (active) with HT29 colon; -98.9% (active) in the assay with SNB-75 CNS; -89.6% (active) in the assay with SNB-19 CNS; -95.1% (active) with U251 CNS; -88.6% (active) with PC-3 prostate. Also, the growth in the assay with SK-MEL-5 melanoma is -93.9% (active); in the assay on UACC-62 melanoma it was -88.9% (active); in the assay on LOX IMVI melanoma, -84.3% (active); with SK-MEL-28 melanoma it was -91.5% (active).

As to `C/C(=N\NC(=O)c1sc(=S)n(C)c1N)c1cc2ccccc2o1`, the growth is 48% in the assay on HCT-15 colon; 36.6% in the assay with HT29 colon; 53% in the assay with SNB-75 CNS; 89.9% with SNB-19 CNS; 56.5% in the assay with U251 CNS; 45.5% in the assay on PC-3 prostate. The growth in the assay with SK-MEL-5 melanoma was 43.1%; with UACC-62 melanoma, 71.3%; in the assay on LOX IMVI melanoma it was 25.6%; in the assay with SK-MEL-28 melanoma it was 71.8%.

On to `COc1cccc(C2(C)Nc3ccccc3-c3nc4ccccc4n32)c1` (stereo not given), for which the growth in the assay with HCT-15 colon was 105%; with HT29 colon, 113%; with SNB-75 CNS, 103%; with SNB-19 CNS, 105%; in the assay on U251 CNS, 101%; in the assay on PC-3 prostate, 109%. For the same compound, the growth in the assay on SK-MEL-5 melanoma is 101%; with UACC-62 melanoma, 102%; with LOX IMVI melanoma it was 101%; in the assay with SK-MEL-28 melanoma, 107%.

Turning to `CCCCC(CC#N)(CCC)CCC`, the growth in the assay with HCT-15 colon is 99%; in the assay on HT29 colon, 99%; in the assay on SNB-75 CNS, 80.6%; in the assay with SNB-19 CNS, 106%; with U251 CNS it was 102%; in the assay with PC-3 prostate, 99.2%. The growth in the assay on SK-MEL-5 melanoma was 106%; in the assay with UACC-62 melanoma, 118%; in the assay with LOX IMVI melanoma, 92.1%; in the assay with SK-MEL-28 melanoma it was 99.6%.

Consider `Brc1ccc(-c2cn3ccnc3c(-c3ccc(Br)cc3)n2)cc1`, for which the growth with HCT-15 colon is 21.6%; in the assay with HT29 colon it was 9.88% (active); in the assay with SNB-75 CNS, 35.6%; in the assay with SNB-19 CNS, 75.8%; with U251 CNS, 39.2%; in the assay on PC-3 prostate it was 66.3%. The growth was 46.3% with SK-MEL-5 melanoma, 43.6% in the assay on UACC-62 melanoma, 43.2% in the assay on LOX IMVI melanoma and 62.2% with SK-MEL-28 melanoma.

On to `C[N+]1(CC2CO2)CCCCCC1` (stereo not given), for which the growth in the assay with HCT-15 colon was 94.9%; in the assay on HT29 colon, 112%; in the assay on SNB-75 CNS it was 92.9%; in the assay on SNB-19 CNS, 104%; with U251 CNS, 107%; in the assay on PC-3 prostate, 102%. The growth in the assay with SK-MEL-5 melanoma is 98.1%; with UACC-62 melanoma it was 102%; with LOX IMVI melanoma, 105%; in the assay with SK-MEL-28 melanoma it was 104%.

As for `COC(=O)c1cnc2c(c1)Oc1ccc(Cl)cc1-c1cc(C)nn1-2`, the growth in the assay with HCT-15 colon was 87.3%; in the assay on HT29 colon, 82.5%; in the assay with SNB-75 CNS it was 91.7%; with SNB-19 CNS, 62%; in the assay on U251 CNS, 50.4%; in the assay with PC-3 prostate, 95.1%. The growth in the assay on SK-MEL-5 melanoma is 88.1%; in the assay with UACC-62 melanoma, 74.7%; in the assay with LOX IMVI melanoma it was 60.2%; with SK-MEL-28 melanoma, 96.4%.

Regarding `CCCCc1ccc(NC(=O)N(CCCl)N=O)cc1`, the growth in the assay on HCT-15 colon was 102%; in the assay on HT29 colon, 99.6%; with SNB-75 CNS, 90.4%; with SNB-19 CNS, 88.5%; in the assay with U251 CNS, 80.8%; with PC-3 prostate it was 94%. The growth with SK-MEL-5 melanoma is 97.9%; in the assay on UACC-62 melanoma it was 86.2%; with LOX IMVI melanoma, 89.3%; in the assay with SK-MEL-28 melanoma it was 101%.

As for `O=c1oc2cc(OS(=O)(=O)C3CC3)ccc2c2c1CCCCCC2`, the growth with HCT-15 colon is 72.8%; in the assay with HT29 colon, 25.9%; in the assay on SNB-75 CNS, 98.7%; in the assay with SNB-19 CNS, 88.2%; with U251 CNS it was 79.1%; in the assay on PC-3 prostate, 68.7%. Besides, the growth was 37.3% in the assay with SK-MEL-5 melanoma, 71.3% in the assay with UACC-62 melanoma, 85.8% in the assay on LOX IMVI melanoma and 93.7% with SK-MEL-28 melanoma.

Take `COc1ccc(/C(CS(=O)(=O)c2ccccc2)=N\O)cc1`: the growth in the assay on HCT-15 colon is 99.4%; in the assay on HT29 colon it was 106%; in the assay with SNB-75 CNS, 87%; with SNB-19 CNS, 101%; with U251 CNS, 93.9%; in the assay on PC-3 prostate, 104%. Also, the growth was 95.8% in the assay on SK-MEL-5 melanoma, 95.1% in the assay with UACC-62 melanoma, 111% in the assay with LOX IMVI melanoma and 100% in the assay on SK-MEL-28 melanoma.

The record behind these values is PubChem BioAssay (NCI).
